Consider 50 compounds from ChEMBL document CHEMBL3988442, “University of Dundee, Small-Polar-MMV Screening Library” (2021).

For test [1], the target named is T1, Aspartate--tRNA(Asp/Asn) ligase (Mycobacterium tuberculosis (strain ATCC 25618 / H37Rv)) (UniProt P9WFW3). Note: in the data most compounds retested in dose-response had high values.
T1 sequence (whole entry): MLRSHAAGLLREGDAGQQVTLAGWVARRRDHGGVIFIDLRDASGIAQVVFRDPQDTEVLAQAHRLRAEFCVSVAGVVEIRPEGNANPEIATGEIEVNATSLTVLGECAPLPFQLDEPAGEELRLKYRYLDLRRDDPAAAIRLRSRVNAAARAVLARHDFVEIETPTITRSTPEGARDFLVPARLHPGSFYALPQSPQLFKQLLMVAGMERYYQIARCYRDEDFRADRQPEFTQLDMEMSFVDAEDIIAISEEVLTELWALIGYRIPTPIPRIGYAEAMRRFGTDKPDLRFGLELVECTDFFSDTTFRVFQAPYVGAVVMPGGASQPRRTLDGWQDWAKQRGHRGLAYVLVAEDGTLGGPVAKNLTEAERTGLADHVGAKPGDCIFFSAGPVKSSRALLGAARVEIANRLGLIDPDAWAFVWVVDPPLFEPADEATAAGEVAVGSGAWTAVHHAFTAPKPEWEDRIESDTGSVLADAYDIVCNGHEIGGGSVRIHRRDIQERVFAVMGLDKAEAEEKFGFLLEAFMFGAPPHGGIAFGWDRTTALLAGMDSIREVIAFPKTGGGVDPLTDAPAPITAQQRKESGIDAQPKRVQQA
Description: Assay for Asp RNA synthetase-1 from Mycobacterium tuberculosis. It is filed as functional. The arrangement: scale not given: direction of the effect not stated beside the values. To be noted: 30 µM.

The target in test [2] is Shiga toxin 2 (Escherichia coli O157:H7) (UniProt P09385+P09386). Description: E. coli 0.157:H7 Shiga Toxin SOP - stx2 screening assay. It is filed as functional. On the set-up: scale not given: direction of the effect not stated beside the values. To be noted: 30 µM.

As to `Cc1nc(N2CC[C@@H](NC(=O)c3cnccn3)[C@H](O)C2)c2ccsc2n1`, the Percent Effect in test [1] was -1.04%; in test [2], -6.15%.

Regarding `CN(C)CCN(Cc1ccc(Cl)cc1)C(=O)c1cc[nH]n1`, the Percent Effect in test [1] is -3.79%; in test [2], 9.32%.

On to `COc1ccc(C(C(=O)O)N2CCCN(C3CCCC3)CC2)cc1OC` (stereo not given), for which the Percent Effect in test [1] is 0.804%; in test [2], -25.6%.

`CCCN(CC1COc2ccccc2O1)C(=O)CCn1cncn1` (stereo not given): the figures for the Percent Effect in test [1] and in test [2] were -2.54% and 34.4%, respectively.

As to `CCC(=O)N1CCN(C(=O)CCn2cccn2)CC1`, the Percent Effect was -2.56% in test [1] and -8.34% in test [2].

Regarding `O=C(NCc1ccc(-c2ccn[nH]2)cc1)N1CCC(N2CCCC2)C1` (stereo not given), the figures for the Percent Effect in test [1] and in test [2] were -3.65% and 9.65%, respectively.

Turning to `Cc1ccc(S(=O)(=O)N2CCC3(CC(C(=O)NCC4CC4)=NO3)C2)cc1` (stereo not given), the Percent Effect in test [1] worked out at 10.8%; in test [2], 14.7%.

With `O=C(COc1cccc(Br)c1)N1CCOCC1c1ncon1` (stereo not given), the Percent Effect was -0.929% in test [1] and 9.16% in test [2].

On to `Cc1nn(C)c(C)c1C1CCCN1CC(=O)Nc1ccncc1` (stereo not given), for which the Percent Effect in test [1] is 1.52%; in test [2], 11.1%.

Turning to `CC(C)CCn1[nH]c(CNc2ccccc2)nc1=O`, the Percent Effect in test [1] was 5.27%; in test [2], -8.36%.

With `Cc1cc(C(=O)N2CCCCC2c2nc(C)cs2)[nH]n1` (stereo not given), the Percent Effect is -5.22% in test [1] and -15.7% in test [2].

On to `CN(CC(=O)N1CCC(Oc2ccccc2)CC1)c1cnccn1`, for which the Percent Effect was 0.175% in test [1] and -7.36% in test [2].

Take `CCOCCC(=O)Nc1cccc(Oc2ccccn2)c1`: the Percent Effect in test [1] was 5.81%; in test [2] it was -31.9%.

With `COc1cccc2c1ccn2CCC(=O)N1CCCC(C(=O)O)C1` (stereo not given), the Percent Effect in test [1] is 6.53%; in test [2], -30.4%.

`Cc1ccc(CN2CCOC3(COCCN(CCN(C)C)C3)C2)o1` (stereo not given): the Percent Effect is 5.87% in test [1] and -4.4% in test [2].

As for `OCC1CCCN1c1cc(N2CCC(OC3CCCC3)CC2)ncn1` (stereo not given), the Percent Effect in test [1] was -1.79%; in test [2] it was 7.55%.

Turning to `Cn1ccc(C(=O)NCc2cccc(N3CCCCC3=O)c2)cc1=O`, the Percent Effect in test [1] was 0.417%; in test [2], -29.6%.

On to `CC(C(N)=O)S(=O)(=O)Cc1cc(Cl)c2c(c1)OCO2` (stereo not given), for which the Percent Effect in test [1] was -7.47%; in test [2], 26.2%.

With `O=S(=O)(c1ccccc1Cl)N1CCc2nc(C3CCNCC3)ncc2C1`, the results for the Percent Effect in test [1] and in test [2] were -6.28% and -9.83%, respectively.

Turning to `CCOc1nnc(CN(C)C2CCCN(c3cccnn3)C2)s1` (stereo not given), the Percent Effect is 3.86% in test [1] and -25.9% in test [2].

Consider `CCCn1nc(C)c(CNC(=O)C2COc3c(cccc3OC)C2)c1C` (stereo not given), for which the Percent Effect in test [1] is 0.114%; in test [2], -6.29%.

As for `Cc1ccc(S(=O)(=O)Nc2ccc(=O)n(C)c2)cc1`, the values for the Percent Effect in test [1] and in test [2] were 26.8% and -7.78%, respectively.

With `CN1CCC(c2ncc3c(n2)CCN(C(=O)CC2C=CCC2)C3)CC1` (stereo not given), the figures for the Percent Effect in test [1] and in test [2] were 0.956% and -1.54%, respectively.

Take `O=C(c1ccc2c(c1)OCO2)N1CCCC(n2cccn2)C1` (stereo not given): the Percent Effect in test [1] was 4.23%; in test [2], 23.2%.

As to `Cc1cc(C[S+]([O-])CC(=O)Nc2c(C)cccc2C)no1` (stereo not given), the values for the Percent Effect in test [1] and in test [2] were -6.04% and 17%, respectively.

Take `COCCN1C(=O)[C@]2(CC[C@@H]3CN(C(=O)NCC(C)C)C[C@@H]32)N=C1C`: the Percent Effect was -3.99% in test [1] and -11.7% in test [2].

With `CCN1CCCC1CN(CCN(C)C)S(=O)(=O)c1cccc(C#N)c1` (stereo not given), the Percent Effect was 5.06% in test [1] and -21% in test [2].

With `Cc1cnc(CN(C)C2CCN(CC(=O)Nc3c(C)n[nH]c3C)C2)o1` (stereo not given), the values for the Percent Effect in test [1] and in test [2] were -2.74% and -14.3%, respectively.

On to `COC(=O)c1sccc1S(=O)(=O)NCC1(O)CCOc2ccccc21` (stereo not given), for which the Percent Effect in test [1] is -2.1%; in test [2], 6.1%.

Take `CC(C)CN(Cc1nc2c(cnn2C)c(=O)[nH]1)C(C)C`: the Percent Effect in test [1] was -2.77%; in test [2], 0.929%.

For the compound `O=C(Nc1cccc(CN2CCOC2=O)c1)N1CCSCC1`, the Percent Effect in test [1] was -4.15%; in test [2], -52.5%.

For `CCn1c(CN(C)C)nnc1C1CCN(Cc2ccccc2)CC1`, the results for the Percent Effect in test [1] and in test [2] were -0.862% and -23.5%, respectively.

For `CCc1nnc2n1CCN(C(=O)c1ccc(C(F)(F)F)nc1C)C2`, the Percent Effect in test [1] was 1.43%; in test [2], -8.18%.

With `Cc1nn(C)c(C)c1C1CCCN1C(=O)c1ccc(CN(C)C)cc1` (stereo not given), the Percent Effect is -2.88% in test [1] and -14% in test [2].

On to `COCc1ccccc1C(=O)N1CCCC(n2nc(C)cc2C)C1` (stereo not given), for which the Percent Effect in test [1] is -2.97%; in test [2], -10.9%.

Take `Cc1cc(C)n(CC2CCCN2C(=O)Cc2c(C)noc2C)n1` (stereo not given): the results for the Percent Effect in test [1] and in test [2] were 7.79% and 9.09%, respectively.

As to `CN1CCC(C(=O)NCc2nncn2-c2ccccc2)CC1=O` (stereo not given), the figures for the Percent Effect in test [1] and in test [2] were -4.57% and 18.1%, respectively.

As for `Cc1nccn1CC1CCCN1CCCc1nc(-c2cccs2)no1` (stereo not given), the Percent Effect in test [1] stood at 5.89%; in test [2], 16.4%.

`Cc1nn(C)c(Cl)c1CNCc1ccc(OCC(N)=O)cc1`: the Percent Effect in test [1] was -2.25%; in test [2], -17.5%.

On to `Cc1cc(NC(=O)CN2CCn3c(nnc3C(C)C)C2)no1`, for which the Percent Effect in test [1] was -3.23%; in test [2], -39.9%.

`O=C(c1ccccn1)N1CCn2cnc(COCC3CC3)c2C1`: the results for the Percent Effect in test [1] and in test [2] were 1.82% and -5.26%, respectively.

In the case of `CC(C)c1ccc(CN2CCC3(CCCN(c4nncs4)C3)C2)cc1` (stereo not given), the Percent Effect is 1% in test [1] and 5.96% in test [2].

`Cc1cnc2c(S(=O)(=O)NCC3CCN(C4CC4)C3)cccc2c1` (stereo not given): the values for the Percent Effect in test [1] and in test [2] were 3.65% and 25.5%, respectively.

As for `Cc1c(C2CCCN(C(=O)C3CC3)C2)n2c(nc1=O)CCC2` (stereo not given), the Percent Effect in test [1] is -0.253%; in test [2] it was 10.2%.

As for `Cc1ccccc1C(=O)N1CCOC2(CNCCOC2)C1` (stereo not given), the figures for the Percent Effect in test [1] and in test [2] were -0.279% and -0.428%, respectively.

Consider `CNC(=O)CN1CCCC12CCN(C(=O)c1ccsc1)CC2`, for which the Percent Effect in test [1] was 0.137%; in test [2], -0.413%.

`Cc1ccc(C(C)N(C)Cc2nc3c(cnn3C)c(=O)[nH]2)cc1` (stereo not given): the Percent Effect is 1.46% in test [1] and 12.8% in test [2].

On to `Cc1ccc(NC(=O)c2cc(S(=O)(=O)N3CCCCC3)c[nH]2)cc1F`, for which the results for the Percent Effect in test [1] and in test [2] were 1.97% and 17.8%, respectively.

Consider `Cc1ccc(-c2nnc(CN3CCc4cnc(C)nc4C3)o2)cc1`, for which the Percent Effect in test [1] was 2.13%; in test [2], -61%.

For the compound `CC(=O)N1CCN(c2ccc3ccc(C(=O)NC4CCCC4)cn23)CC1`, the Percent Effect was -0.91% in test [1] and -45% in test [2].
